About 83,000 compounds went through this panel and 20% of them were active in at least one assay; those are over-represented in the sample as a whole.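 In brief: 96-well plates, 48 h treatment, single concentration, percent growth endpoint.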 A number with no mark means an inactive call. Active and inactive are the calls of the source. Rule for the calls: active = growth percent below 10; inactive = the rest.

Common to all, as to assay: NCI-60 one-dose screen, 48 h (100 = growth as untreated, 0 = no growth, -100 = all killed)
What all share (settings): 10 µM unless noted

In assay [1] the test system is SR leukemia.
The test system of assay [2] is RPMI-8226 leukemia.
Assay [3] has as its system OVCAR-8 ovarian.
The test system of assay [4] is OVCAR-5 ovarian.
The subject of assay [5] is OVCAR-4 ovarian.
The subject of assay [6] is SK-OV-3 ovarian.
Assay [7] relates to IGROV1 ovarian.
Assay [8] concerns OVCAR-3 ovarian.
The test system of assay [9] is HS 578T breast.
In assay [10] the test system is NCI/ADR-RES ovarian.
Assay [11] relates to T-47D breast.
Assay [12] concerns BT-549 breast.
For assay [13], the system named is MDA-MB-435 melanoma.
The test system of assay [14] is SW-620 colon.
The subject of assay [15] is MCF7 breast.
In assay [16] the test system is HCT-116 colon.
Assay [17] concerns KM12 colon.
Assay [18] concerns HCC-2998 colon.

`O=c1cc(C(F)(F)F)c2cc(-c3cc4ccccc4c(=O)o3)c(O)cc2o1`: the growth in [1] is 85.5%; in [2], 17.7%; in [3], 87%; in assay [4] it was 103%; in [5] it was 64%; in [6], 73.3%. Moreover, the growth is 92.6% in assay [7]; 56.9% in [8]; 79.5% in assay [9]; 78.9% in assay [10]; 49.4% in [11]; 63.6% in assay [12]. The growth in assay [13] is 72.8%; in [14], 86.1%; in assay [15], 77.4%; in assay [16] it was 71.7%; in assay [17], 76.5%.

Turning to `Clc1ccc(-c2nc(C(Cl)Cl)nc3cc(-c4ccccc4)nn23)cc1`, the growth was 10.4% in assay [1]; 38.5% in assay [2]; 29.8% in [3]; 17% in assay [4]; -7.63% (active) in assay [5]; 18.6% in assay [6]. For the same molecule, the growth is 54.8% in assay [7]; -10.2% (active) in assay [8]; -4.46% (active) in [9]; 19.7% in [10]; 55.3% in assay [11]; 89% in [12]. The growth in assay [13] was 37.9%; in [14], -5.43% (active); in [15] it was 24.8%; in [16], 23.1%; in [18], -53.7% (active); in assay [17], 3.35% (active).

Consider `COC(=O)c1ccc2c(c1)c1c(C)c3cnccc3c(C)c1n2C`, for which the growth is 18.2% in assay [1]; -15.4% (active) in [2]; 0.0639% (active) in assay [3]; -33.3% (active) in [4]; -14.8% (active) in assay [5]; -15.3% (active) in assay [6]. Further, the growth in assay [7] is -33.1% (active); in assay [8] it was -26% (active); in assay [9], -15% (active); in assay [10] it was -25% (active); in assay [11], -21.6% (active); in assay [12], -4.33% (active). In addition, the growth is 6.89% (active) in [13]; -6.12% (active) in assay [14]; -37.1% (active) in assay [15]; -59.8% (active) in [16]; 1.42% (active) in assay [18]; 1.9% (active) in assay [17].

With `COCCn1cc(-c2csc(-c3c[nH]c4ccc(F)cc34)n2)c2cccnc21`, the growth in [1] was 9.53% (active); in assay [2], 21.4%; in assay [3], 34%; in assay [4], 60.9%; in [5] it was 37.6%; in assay [6] it was 49.7%. In addition, the growth in [7] is 42%; in [8], 15.2%; in assay [9], 52.2%; in assay [10] it was 7.39% (active); in assay [11], 2.36% (active); in assay [12] it was 7.07% (active). The growth was 5.02% (active) in [13]; 18.8% in [14]; 11.8% in [15]; 22.2% in [16]; 27.6% in [18]; 8.29% (active) in assay [17].

`Cc1ccc(S(=O)(=O)N2CCCN(c3nc(-c4ccccc4)nc4nc(-c5ccccc5)oc34)CC2)cc1`: the growth in assay [1] is 92.2%; in [2], 89.6%; in [3], 95.4%; in [4], 105%; in [5], 103%; in assay [6], 107%. The growth in assay [7] was 90.2%; in [8], 114%; in [9] it was 103%; in assay [10], 102%; in [11] it was 90.8%; in assay [12], 117%. The growth in assay [13] is 104%; in [14], 111%; in assay [15], 93.4%; in assay [16] it was 104%; in assay [17] it was 109%.

Consider `CCOC(=O)C(CCN(C)C)c1ccccc1` (stereo not given), for which the growth in assay [1] was 97.8%; in [2] it was 98.2%; in [3], 111%; in assay [4], 88.7%; in assay [5], 100%; in assay [6], 104%. Also, the growth in assay [7] is 104%; in [8], 96.4%; in assay [9], 98%; in [10], 103%; in assay [11], 103%; in assay [12], 97.3%. Besides, the growth in [13] is 107%; in assay [14], 108%; in assay [15], 92.7%; in assay [16] it was 104%; in assay [17], 104%.

As for `Cc1ccc(C(=O)c2ccc(CC(=O)N/N=C/c3cccc(O)c3O)n2C)cc1`, the growth in [1] was 8.86% (active); in assay [2] it was 35.1%; in assay [3], 38.6%; in assay [4] it was 72.6%; in assay [5], 29.1%; in assay [6], 68%. Besides, the growth in assay [7] is 51.2%; in assay [8] it was 23.5%; in assay [9], 87.4%; in assay [10], 19.2%; in [11], 25.9%; in [12] it was 45.8%. The growth in assay [13] was 61.1%; in assay [14] it was 34.3%; in assay [15], 16.1%; in assay [16], 30.8%; in [18], 70.6%; in assay [17], 44.2%.

Turning to `CCCOC(=O)Nc1nc2ccc(SCC)cc2s1`, the growth in [1] was 25.9%; in [2] it was 85.1%; in assay [3], 94.7%; in assay [4], 102%; in [5], 94.2%; in assay [6], 95.8%. Besides, the growth is 89.5% in assay [7]; 76.9% in [8]; 93.4% in [9]; 50.5% in assay [10]; 84.8% in [11]; 85.5% in [12]. The growth is 3.85% (active) in assay [13]; 52.5% in [14]; 43.7% in assay [15]; 62.8% in assay [16]; 58.6% in assay [17].

(Values after PubChem BioAssay (NCI).)
